# High-throughput results: PubChem BioAssay, National Center for Advancing Translational Sciences (NCATS)
# HCMV inh – human cytomegalovirus inhibition. HFF cells, HCMV-luciferase reporter, 72 h; stronger effect = lower value. activity change, negative = inhibition, % at 57.5 µM. hit rate 4.5% among 410,000. AID 1259415; in the data active means activity change below about -60%; inconclusive means no clear call, values can overlap the other calls; inactive means above about -39%; further: on the % scale 0 is the no-effect control and ±100 the full control effect
#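 Compounds were evaluated in HFFs infected with an HCMV luciferase reporter virus (MOI 1 PFU/cell). Luciferase in lysates collected 72 h post infection served as the replication measure.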
# Pf growth 96h – inhibits malaria parasite growth, 96 h; Potency, µM (top dose mostly 28.7 µM), for the others: at the highest dose activity change, negative = inhibition, hits mostly inhibitors; P. falciparum luciferase reporter growth, 96 h; hit rate 6.9% among 320,000; AID 504834; further: potency means the concentration at half of the fitted maximal effect; on the % scale 0 is the no-effect control and ±100 the full control effect
#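 Two parasite generations (96 h, 37 C, 5% CO2) of compound exposure in infected erythrocytes (0.05% parasitemia, 2% hematocrit). Luciferase-reporter P. falciparum; decreased luminescence indicates inhibited growth, aimed at apicoplast-acting delayed death.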
# Pf growth 48h – P. falciparum growth inhibition at 48 hours (one generation). AID 504832. Potency, µM (titrated, usually from 28.7 µM), without a hit: at the top dose activity change, negative = inhibition, hits mostly inhibitors. hit rate 5.9% among 310,000. P. falciparum luciferase growth in erythrocytes, 48 h; further: potency means the concentration at half of the fitted maximal effect; on the % scale 0 is the no-effect control and ±100 the full control effect
#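 In quantitative HTS format, infected erythrocytes bearing luciferase-reporter parasites were treated for a single generation at 37 C. Luminescence after adding detection reagent served as the growth measure.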
# Shiga inhibitor – blocks Shiga toxin action in Vero cells; inhibition, % at 38.7 µM; hit rate 9.2% among 290,000; AID 2315; Vero cells, Shiga toxin protein synthesis inhibition reporter; in the data active means inhibition mostly above about 28%, no sharp cut-off; inactive means mostly below about 43%; further: 0% is about no effect
# CHX counter – counter-screen for Shiga toxin inhibitors: cycloheximide protein synthesis inhibition. cell reporter, cycloheximide protein synthesis inhibition counterscreen. max response, %. hit rate 12% among 300,000. AID 2314; in the data active means max response mostly above about 13%, no sharp cut-off; inactive means mostly below about 14%; further: read at 38.3 µM for the half of the compounds with a filed dose; 0% is about no effect
# Starred values were filed as active, the others as inactive; i = inactive; ? = inconclusive; / = no result given; [ ] = dose if it differs, or a comment. Only some compounds are listed: those with a hit (about 20% of all), similar ones and a draw of the others. Unless noted, the call rests on the fitted dose curve; in most records, active means well fitted inhibition curve with a large enough effect; inconclusive means small, poorly fitted or top-dose-only effect, or another doubt; inactive means no such curve, though single readings can be large or run the other way.
SMILES,HCMV inh,Pf growth 96h,Pf growth 48h,Shiga inhibitor,CHX counter
O=C(Cn1c(=O)n2ncnc2c2c3c(sc21)CCCC3)c1ccccc1,?,/,11.7µM*,45.3,15.2
CCOC(=O)CSc1nnc2c(n1)C1(C)CCC2C1(C)C (stereo not given),17.2,3.29µM*,-11.4%,0.3,-2.5
COc1ccc(CCC(=O)Nc2sccc2C#N)cc1,145.8,i,233.2%,131.3*,50.5*
CCN(CC)C(=O)c1ccc(-c2nnc(Nc3ccc(O)cc3)c3ccccc23)cc1,-74.5*,7.1%,?,/,2.6
CCOC(=O)Cc1csc(N)n1,62.0,-15.6%,/,-9.8,-4.7
COC(=O)Cc1ccc(NC(=S)NCC(C)C)cc1,3.3,0.6%,41.2%,11.0,16.2*
CC1(C)CC(=O)c2sc(NC(=O)c3ccc4ncsc4c3)nc2C1,74.5,44.4%,41.9%,62.2*,23.9*
COCC(=O)Nc1cc(Cl)ccc1C,-30.5,?,1.8%,-10.8,-3.3
Cc1ccc(NC(=O)CSc2nnc(COc3ccc(Cl)cc3)o2)cc1,-1.2,/,/,/,/
COc1cc2ccccc2cc1C(=O)N1CCN(c2nc3c(F)cccc3s2)CC1,-0.6,/,/,/,/
COc1cccc(C(c2sc3nc(-c4ccco4)nn3c2O)N2CCN(c3ccccc3F)CC2)c1 (stereo not given),55.7,/,/,/,/
CN(C)S(=O)(=O)c1ccc(C(=O)NCCSc2c(-c3ccccc3)[nH]c3ccccc23)cc1,-71.6*,/,/,/,/
CCOc1ccc(S(=O)(=O)N(CC)CC(=O)NCc2cccnc2)cc1,17.1,11.7µM*,8.4%,-2.5,0.8
CCc1c(C(=O)NNC(=S)NC2CCCCC2)csc1C,?,-2.9%,19.7%,3.3,9.6
CC(=O)Nc1c(C(=O)Nc2cccc(C)c2)nnn1-c1ccc(C)cc1,-61.9*,/,/,/,/
C[C@H]1CCC(=O)N([C@H](CN=[N+]=[N-])Cc2ccccc2)CC1,?,?,0.0%,11.2,3.1
N#CC1=C(N)N(c2ccc(Cl)cc2)C2=C(C(=O)CCC2)C1c1cc(CN2CCOCC2)cs1 (stereo not given),-18.3,/,/,/,/
Cc1ccc(NC(=O)C2C3C=CC(O3)C2C(=O)O)cc1C (stereo not given),-33.6,42.5%,-11.4%,/,52.0*
C/C(=N\NC(=S)NC(C)C)c1ccc2c(c1)OCCO2,?,-29.0%,-10.1%,1.6,0.6
CC(=O)NC(c1cccc([N+](=O)[O-])c1)c1c(OC(C)=O)ccc2ccccc12 (stereo not given),10.2,/,/,/,/
CC1CN/C(=C\C(=O)c2ccc(Cl)cc2)C(=O)N1 (stereo not given),36.5,i,i,49.8,25.2*
COc1ccc(CNC(=O)c2c(F)c(F)c(F)c(F)c2F)cc1,-101.9*,?,-14.4%,-28.0,-2.2
CC1(C)CNC(=O)c2sc(NC(=O)c3ccccc3)nc2C1,123.9,?,55.6%,109.5*,51.1*
COc1ccc(C(=O)NC2CCCCC2)cc1S(=O)(=O)N1CCOCC1,30.2,?,-13.9%,-13.8,-6.4
CSc1ccc(Cl)c(C(=O)OCC(=O)N(C)CCC#N)c1,-22.7,4.6%,187.4%,-4.9,-4.0
SMILES,HCMV inh,Pf growth 96h,Pf growth 48h,Shiga inhibitor,CHX counter
CC(=O)Nc1ccc(S(=O)(=O)Nc2nc3ccccc3nc2Sc2nncn2C)cc1,-36.5,/,6.3%,116.5*,25.7*
CCN(CC)c1ccc(/C=C/c2cccc[n+]2C)c(OC)c1,-97.2*,49.7%,0.37µM*,-5.1,-1.7
Cc1ccc(N=C2C(=O)Nc3ccccc32)cc1,16.1,1.5%,22.8%,-2.7,-2.1
O=C(Nc1nc2ccc(Cl)cc2s1)C1CC1,-22.9,/,/,/,/
NNC(=O)CN1CCCc2ccccc21,?,333.3%,294.6%,92.4*,69.0*
COc1cccc(NC2c3ccccc3C(=O)N2Cc2ccco2)c1 (stereo not given),-0.1,?,/,-14.8,-4.7
COc1ccc(/C=N/NC(=O)c2ccc(COCC(F)(F)C(F)F)cc2)cc1,-14.3,-12.9%,-8.5%,-1.4,-3.0
Cc1ccc(SC[C@H](Cc2ccccc2)N2CCN(CCc3ccccc3)CCC2=O)cc1,4.9,?,?,12.7,-1.8
CCOC(=O)c1ccc(NC(=O)Cn2c(=O)cc(C(F)(F)F)c3c(C)nn(C)c32)cc1,11.0,/,/,/,/
O=S(=O)(c1ccccc1)N1N=C(c2ccccc2)CC1c1ccccc1 (stereo not given),-73.7*,?,?,-3.1,-0.3
O=C1C=C(c2ccc(Cl)c(C(F)(F)F)c2)C[C@@H](c2ccc(Cl)cc2)C1,38.7,-1.3%,?,/,/
CC1=C(C(=O)Nc2cc(Cl)ccc2C)C(c2cccs2)n2ncnc2N1 (stereo not given),-20.9,/,/,/,/
NC1=NC2(CCCCC2)N(c2cccc(Cl)c2)C(N)=N1,14.5,?,/,3.1,13.0
Cc1ccc2oc(=O)c3cnn(CC(=O)NCCN4CCOCC4)c3c2c1,32.9,9.28µM*,12.6%,-0.9,-2.1
Cc1cccc(-c2nc(CS(=O)CC(=O)NCCc3ccccc3)c(C)o2)c1 (stereo not given),-11.5,5.22µM*,12.2%,3.2,-3.9
COc1ccc(OC)c(Nc2nc(N)nc(CSc3nnc(N)s3)n2)c1,14.5,15.1%,-1.1%,-2.3,-1.6
CN(C)C(CNC(=O)CCS(=O)(=O)c1ccccc1)c1ccccc1 (stereo not given),122.4,32.3%,34.7%,14.7,8.7
Cc1ccccc1C(=O)Nc1ccc2oc(-c3ccc(Cl)c(Cl)c3)nc2c1,10.2,/,/,/,/
COC(=O)C(CO)Nc1ncnc2onc(-c3ccc(F)cc3)c12 (stereo not given),-28.4,?,/,1.9,-3.1
CCOc1ccccc1NC(=O)N1CCCC(c2nc3c(nnn3Cc3ccc(C)cc3)c(=O)[nH]2)C1 (stereo not given),-20.9,0.0%,4.15µM*,15.0,-1.9
COc1ccc(C(=O)Nc2ccc(Br)cc2F)cc1S(=O)(=O)N1CCCC1,-24.0,10.4µM*,?,/,/
O=C(Nc1ccc2nsnc2c1)c1ccc2c(c1)OCO2,139.6,?,171.0%,63.9*,31.5*
Cc1ccc(OCCCN2CCOCC2)c([N+](=O)[O-])c1,189.7,-0.7%,127.1%,73.6*,35.9*
CCc1ccc(NC(=O)C2CCN(c3cc(C)nc4c(-c5ccc(Cl)cc5)c(C)nn34)CC2)cc1,-22.6,/,/,/,/
